Bioassay records from PubChem BioAssay.
Shiga inhibitor: A qHTS for Small Molecule Inhibitors of Shiga Toxin | Vero cells, Shiga toxin protein synthesis inhibition reporter | inhibition, % at 38.7 µM | 9.2% of 290,000 active | AID 2315, 2010; in the data active = inhibition mostly above about 28%, no sharp cut-off; inactive = mostly below about 43%; note: 0% is about no effect
Pf growth 48h: Primary qHTS for delayed death inhibitors of the malarial parasite plastid, 48 hour incubation; P. falciparum luciferase growth in erythrocytes, 48 h; Potency, µM (titrated, usually from 28.7 µM), for the others: at the highest dose activity change, negative = inhibition, most hits filed as inhibitors; 5.9% of 310,000 active; note: potency is the fitted concentration of half-maximal effect; % is set by controls: 0 for no effect and ±100 for the full control effect
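Compounds are pin-transferred into medium, infected erythrocytes (2% hematocrit, 0.1% parasitemia final) are added, and plates sit one parasite generation at 37 C in 5% CO2. Detection reagent is then added and luminescence measured.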
HCMV antiviral: qHTS Assay for inhibitors of the human cytomegalovirus (HCMV) | HFF cells, HCMV-luciferase reporter, 72 h; active compounds read low | activity change, negative = inhibition, % at 57.5 µM | 4.5% of 410,000 active | AID 1259415, 2018; in the data active = activity change below about -60%; inconclusive = no clear call, values can overlap the other calls; inactive = above about -39%; note: % is set by controls: 0 for no effect and ±100 for the full control effect
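Compounds were evaluated in HFFs infected with an HCMV luciferase reporter virus (MOI 1 PFU/cell). Luciferase in lysates collected 72 h post infection served as the replication measure.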
Pf growth 96h: Primary qHTS for delayed death inhibitors of the malarial parasite plastid, 96 hour incubation; Potency, µM (series often up to 28.7 µM), for the others: at the highest dose activity change, negative = inhibition, most hits filed as inhibitors; 6.9% of 320,000 active; P. falciparum luciferase reporter growth, 96 h; note: potency is the fitted concentration of half-maximal effect; % is set by controls: 0 for no effect and ±100 for the full control effect
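Luminescence readout: decreased luciferase signal marks inhibited growth of reporter-expressing P. falciparum in infected red cells (2% hematocrit, 0.05% parasitemia final), exposed to compound two generations (96 h, 37 C, 5% CO2).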
Cycloheximide cs: Cycloheximide Counterscreen for Small Molecule Inhibitors of Shiga Toxin; cell reporter, cycloheximide protein synthesis inhibition counterscreen; max response, %; 12% of 300,000 active; AID 2314, 2010; in the data active = max response mostly above about 13%, no sharp cut-off; inactive = mostly below about 14%; note: read at 38.3 µM for the half of the compounds with a filed dose; 0% is about no effect
* marks the source's active call; other numbers are inactive results; [ ] = another dose, or the depositor's remark. An excerpt weighted towards active compounds, which were near 20% of everything screened. Unless noted, calls come from the whole dose curve; as a rule, active = well fitted inhibition curve with a large enough effect; inconclusive = small, poorly fitted or top-dose-only effect, or another doubt; inactive = no such curve, though single readings can be large or run the other way.

Results for COc1ccc(C2Nc3cccc4cccc(c34)N2)cc1Br ?
Shiga inhibitor: -3; Pf growth 48h: 10µM*; HCMV antiviral: 15; Pf growth 96h: inconclusive; Cycloheximide cs: 1

How did COc1ccc(C(=O)c2cc3cccc(OC)c3o2)cc1 do in these assays?
Shiga inhibitor: 98*; Pf growth 48h: 242%; HCMV antiviral: -27; Pf growth 96h: 39%; Cycloheximide cs: 41*

Results for Cc1cc(Oc2ccc(=O)n(C)n2)nc(=S)[nH]1 ?
Shiga inhibitor: 2; Pf growth 48h: 6%; Pf growth 96h: 0%; Cycloheximide cs: -5

How did CCc1ccc2[nH]c(C(=O)Nc3ccc4c(c3)OCO4)cc2c1 do in these assays?
Shiga inhibitor: 47; Pf growth 48h: inconclusive; HCMV antiviral: 3; Pf growth 96h: -11%; Cycloheximide cs: 19*

What do the screens show for `CCSc1ccccc1-c1nc(-c2ccncc2)no1`?
Shiga inhibitor: 35; Pf growth 48h: inconclusive; HCMV antiviral: 49; Pf growth 96h: 0%; Cycloheximide cs: 26*

Results for O=C(CNC(=O)c1ccc(Cl)cc1)OCc1cc(=O)n2nc(C3CCCCC3)sc2n1 ?
HCMV antiviral: -7

How did O=C1CSC2(C(=O)N(Cc3cccc(C(F)(F)F)c3)c3ccccc32)N1c1ccc(F)c(F)c1 (centres undefined) do in these assays?
HCMV antiviral: -36

How did COc1ccc2c(c1)CC/C(=C\c1ccc(C)o1)C2=O do in these assays?
Shiga inhibitor: 91*; Pf growth 48h: 11%; HCMV antiviral: 83; Pf growth 96h: 59%; Cycloheximide cs: 56*

What do the screens show for `CCC(C)(C)n1nnnc1C(c1cc2cc3c(cc2[nH]c1=O)OCO3)N1CCCCC1` (centres undefined)?
Shiga inhibitor: 47; Pf growth 48h: inconclusive; HCMV antiviral: 66; Pf growth 96h: 0%; Cycloheximide cs: -3

What do the screens show for `O=C(Nc1ccc2c(c1)CCC2)C1CCCO1` (centres undefined)?
Shiga inhibitor: 53*; Pf growth 48h: 90%; HCMV antiviral: 36; Cycloheximide cs: 39*

Results for CCOc1nc(C)cc(C)c1S(=O)(=O)c1cccc(Cl)c1 ?
Shiga inhibitor: 2; Pf growth 48h: inconclusive; HCMV antiviral: 5; Pf growth 96h: 0%; Cycloheximide cs: 3

Results for COc1cc(NC(=O)c2c(F)cccc2F)nc(OC)n1 ?
Shiga inhibitor: 98*; Pf growth 48h: 94%; HCMV antiviral: 86; Pf growth 96h: inconclusive; Cycloheximide cs: 33*

What do the screens show for `O=C(NC(=S)NCCc1ccccc1)c1ccccc1`?
Shiga inhibitor: 45*; Pf growth 48h: 32%; HCMV antiviral: 62; Pf growth 96h: 18%; Cycloheximide cs: 18*

How did COc1ccc(-c2cc(C(=O)NCC3CCCO3)c3cc(C)ccc3n2)cc1 (centres undefined) do in these assays?
Shiga inhibitor: 14; Pf growth 48h: -9%; HCMV antiviral: 9; Pf growth 96h: inconclusive; Cycloheximide cs: 18*

Results for Clc1cccc(CNc2ccn3nc(-c4ccccc4Cl)cc3n2)c1 ?
HCMV antiviral: -4

How did C[C@@H]1C[C@@H]([C@@H](C)CC2CC(=O)NC(=O)C2)C(=O)[C@@H](C)C1 do in these assays?
Shiga inhibitor: -16; Cycloheximide cs: -8

Results for O=C(O)c1cc(O)c2c(c1)[C@@H]([C@H]1c3cc(C(=O)O)cc(O)c3C(=O)c3c(O[C@@H]4O[C@H](CO)[C@@H](O)[C@H](O)[C@H]4O)cccc31)c1cccc(OC3O[C@H](CO)[C@@H](O)[C@H](O)[C@H]3O)c1C2=O (some centres undefined) ?
Pf growth 48h: inconclusive; HCMV antiviral: -5; Pf growth 96h: 23%

What do the screens show for `CCCN(Cc1nnc(-c2ccccc2Cl)o1)C(=O)c1cccc(S(=O)(=O)N2CCOCC2)c1`?
Shiga inhibitor: 6; Pf growth 48h: inconclusive; HCMV antiviral: 7; Pf growth 96h: inconclusive; Cycloheximide cs: 7

How did COCC(=O)N(CCc1ccccc1)Cc1cc2cc(C)ccc2nc1Cl do in these assays?
Pf growth 48h: -39%; HCMV antiviral: -14; Pf growth 96h: 0%; Cycloheximide cs: 9

How did O=C(CCn1c(=O)c2ccccc2n(Cc2ccccc2)c1=O)NC1CCN(Cc2ccccc2)CC1 do in these assays?
Shiga inhibitor: 0; Pf growth 48h: inconclusive; HCMV antiviral: 0; Pf growth 96h: 8.3µM*; Cycloheximide cs: -3

Results for Cc1ccc2nc(N/C(=N/S(=O)(=O)c3ccc(F)cc3F)c3ccccc3)sc2c1 ?
Shiga inhibitor: 66*; Pf growth 48h: 66%; HCMV antiviral: -17; Pf growth 96h: 94%; Cycloheximide cs: 31*

How did CCc1ccccc1NC(=O)CSc1nnc(C2CC2)n1CC1CCCO1 (centres undefined) do in these assays?
Shiga inhibitor: -3; Pf growth 48h: -3%; HCMV antiviral: 20; Pf growth 96h: 2%; Cycloheximide cs: -3

What do the screens show for `CCOC(=O)c1c(-c2ccccc2)csc1NC(=O)c1cc(-c2ccc(F)cc2)on1`?
HCMV antiviral: 8

What do the screens show for `COc1ccc(OC)c(NC(=O)CSc2nc3ccccc3c3nc4ccccc4n23)c1`?
Shiga inhibitor: 31; Pf growth 48h: 0.83µM*; Pf growth 96h: inconclusive; Cycloheximide cs: -3

How did O=C(CC1SC(=O)N(c2ccccc2)C1=O)Nc1ccccc1 (centres undefined) do in these assays?
Shiga inhibitor: 51*; Pf growth 48h: 43%; HCMV antiviral: -3; Cycloheximide cs: 51*

What do the screens show for `O=C(c1cccc(C(F)(F)F)c1)N1CCc2c([nH]c3ccccc23)C1C(F)(F)F` (centres undefined)?
Shiga inhibitor: 11; Pf growth 48h: 8.3µM*; HCMV antiviral: -27; Pf growth 96h: 12µM*; Cycloheximide cs: -3

Results for CCn1c(C)nc2cc(C(=O)N/N=C/c3cccc(OC)c3O)ccc21 ?
Shiga inhibitor: 60*; Pf growth 48h: inconclusive; HCMV antiviral: -15; Pf growth 96h: inconclusive; Cycloheximide cs: 18

How did Clc1ccc(CN(Cc2ccccc2)C(c2cccs2)c2nnnn2C2CCCC2)cc1 (centres undefined) do in these assays?
Shiga inhibitor: 11; Pf growth 48h: 12µM*; HCMV antiviral: -19; Pf growth 96h: inconclusive; Cycloheximide cs: -1

What do the screens show for `Cc1ccccc1OCC(=O)O/N=C(\N)Cc1cccs1`?
Shiga inhibitor: -12; Pf growth 48h: inconclusive; HCMV antiviral: 14; Pf growth 96h: inconclusive; Cycloheximide cs: 1

What do the screens show for `CCOCCOC(=O)c1ccc(-n2cncn2)nc1`?
Shiga inhibitor: 24; HCMV antiviral: -10; Pf growth 96h: inconclusive; Cycloheximide cs: 1

Results for COCC(=O)Nc1cc(C(=O)Nc2cccc(C)c2C)ccc1Cl ?
Shiga inhibitor: 18; Pf growth 48h: 29%; HCMV antiviral: inconclusive; Cycloheximide cs: 14*

What do the screens show for `O=c1oc2c(CN3CCN(CCO)CC3)c(O)ccc2cc1-c1ccccn1`?
Shiga inhibitor: 2; Pf growth 48h: 7%; HCMV antiviral: 55; Pf growth 96h: 11%; Cycloheximide cs: -1

What do the screens show for `CC(C)(C)c1ccc(C(=O)NNC(=S)NCc2ccco2)cc1`?
Shiga inhibitor: 27; Pf growth 48h: -20%; HCMV antiviral: 39; Pf growth 96h: -4%; Cycloheximide cs: 14
